system: RXRa homodimer (NR concentration 180 nM); test: PBM binding z-score (relative to random genomic background probes); higher = stronger binding; sequences stand for … in GC…GCGATTGACAGCGTAGAATGAAGG
Outline: (§1)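 Binding buffer was PBS pH 7.4 with 2% milk, 0.02% Triton X-100, 1 mM DTT, 0.2 mg/mL BSA and 0.4 mg/ml salmon testes DNA. In it, ligand-free nuclear receptor dimers were incubated 1 h on custom Agilent 4×180K protein-binding microarrays carrying double-stranded probes. Antibodies against each partner (one per run) detected binding, and z-scores were calculated against random background probes after regression normalization of scanned fluorescence.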

Going from TCTCGGAGGACACAAAGGTCAGAGCTTTCCAGAG to CGTTCAAGGTCAAAGGTCAGTGAAGAGATGACGG, the PBM binding z-score rises from 4.32 to 10.3.

Going from CCAGACAGGTGAGAAGGTAACTCAGCCTCGATTA to TAGCCTAGGTCATACAGGGGCCAGTATAGAAAGC, the PBM binding z-score rises from 0.448 to 3.26.

First: CCTACTGGGCCATTCAGAGGTCAATGATCATATG
Second: CCTACTGGGCCGTTCAGAGGTCATTGATCATATG
The PBM binding z-score of the first is lower: 3.05 for the first, 3.46 for the second.

Compared with ATATGTAGGTTATCTGGGGTCATTCAGACTAGGC, GATACAGGGTCAGCTACAGGCCAGAGTATGGAAA is lower in PBM binding z-score: 5.88 for the first, 4.23 for the second.

Compared with CAAACTAGGTCAAGAGGTCAAAGTTCGCTTCCCG, ATCGAAAGGTCCAAGGTGAGTATACCCACCCGAA is lower in PBM binding z-score: 8.33 for the first, 0.853 for the second.

Going from ATATGTAGGATAGCTGGGGTCATTCAGACTAGGC to TCGTGTAGGTTACGGGGGCATTCAGGGATGAAGA, the PBM binding z-score falls from 4.92 to 3.35.

First: CGAACTACGTCATCCAGGACAGTGAATACATTGA
Second: CGTCAAAGATCAAGGTAACGTAACAGAAAGCAGC
The PBM binding z-score of the first is lower: 0.2 for the first, 0.691 for the second.

Compared with CGAACTAGGTCAAGGACAGTAAATCTCCGCACGC, AATACAGGGTCACGAGGCCAGAGTAGGTACGAAT is higher in PBM binding z-score: 2.55 for the first, 7.67 for the second.

First: TCTAGTTGGTCACGGAGGACACACACGACGGGTA
Second: CGTCCAAGGTCAGCGGGTCAGTGAAAGCGACGTG
The PBM binding z-score of the first is lower: 0.864 for the first, 4.98 for the second.

First: ACGCGGAGGACAAAGGTCAGAGCTACGCCAGTGA
Second: CCTTACGGGTCACGTGGTTATAGCACGACGAGCG
The PBM binding z-score of the first is lower: 5.4 for the first, 6.08 for the second.

Compared with GGAACGAGGTCATTCGAGTTGATAGCATGGCGAT, TCTGCTAGGTCATCGATGGTCAGCTAATCTGCTA is lower in PBM binding z-score: 7.11 for the first, 2.73 for the second.

Going from ACTTAAGGGTCAACGAGGTTATAGCACGCGTATA to AATACAGGGTCATCGTACGCCAGAGTACGCACAG, the PBM binding z-score falls from 7.56 to 6.92.

First: ATCGAAAGGTCGACCAGGTGAGTATACACCGTTT
Second: TTACCAAGGTGAACGGTCGTTGATGCACGCCTTG
The PBM binding z-score of the first is higher: 4.37 for the first, 1.24 for the second.

Going from CCTACTGGGCCAAAAAGGTCATTGATGCCGATAA to AGTCAAAGTTCAGGACGAGGTAACGTTAAGCACG, the PBM binding z-score falls from 5.23 to 2.87.

Going from CGAACTAGGTCATTGACAGGACAATGAATAGTAA to TTACCAAGGTGAAAGGTCGTTGCTGCACGCCTTG, the PBM binding z-score rises from 2.79 to 5.85.

Going from GCTAGTTGGTCAGTAAAATGTCACACACCGGTCG to TAGCCTAGGTCATGCGGGCCAATATAGTGTCGGC, the PBM binding z-score rises from 0.272 to 3.1.

Going from CGTCCAAGGTCGAAGGTCAGTGAAGAGATGACGG to TCTAGTTGGTCACGGAGGGCACACACGACGGGTA, the PBM binding z-score falls from 6.09 to 1.35.

Compared with CCTGCTAGGTCATGGTCAGCGAATCTACAGTATG, CCTTACGGGTCACTGACAGGTTATAGCGTTTGGA is higher in PBM binding z-score: 3.09 for the first, 5.06 for the second.

Going from ACTTACGGGTCTACGAGGTTATAGCACGCGTATA to ACTCGGATGACAAAGGTCAGAGCTACGCCAGTGA, the PBM binding z-score rises from 1.32 to 4.83.

First: CCTACTGGGCCACGAAAGGCCATTGATTCAGTGA
Second: ATCGAAAGGTCGACGAGGTGAGTAAACACCGTTT
The PBM binding z-score of the first is lower: -0.0677 for the first, 4.54 for the second.

system: THRa:RXRa (NR concentration 90 nM, RXRa partner concentration 90 nM); test: as above
Outline: as §1

First: TCTCGGAGGACACAAAGGTCAGAGCTTTCCAGAG
Second: CGTTCAAGGTCAAAGGTCAGTGAAGAGATGACGG
The PBM binding z-score of the first is lower: 3.45 for the first, 5.04 for the second.

Compared with CCAGACAGGTGAGAAGGTAACTCAGCCTCGATTA, TAGCCTAGGTCATACAGGGGCCAGTATAGAAAGC is higher in PBM binding z-score: 0.425 for the first, 3.27 for the second.

Going from CCTACTGGGCCATTCAGAGGTCAATGATCATATG to CCTACTGGGCCGTTCAGAGGTCATTGATCATATG, the PBM binding z-score falls from 2.97 to 2.86.

Going from ATATGTAGGTTATCTGGGGTCATTCAGACTAGGC to GATACAGGGTCAGCTACAGGCCAGAGTATGGAAA, the PBM binding z-score falls from 5.46 to 2.83.

First: CAAACTAGGTCAAGAGGTCAAAGTTCGCTTCCCG
Second: ATCGAAAGGTCCAAGGTGAGTATACCCACCCGAA
The PBM binding z-score of the first is higher: 4.67 for the first, 1.35 for the second.

Compared with ATATGTAGGATAGCTGGGGTCATTCAGACTAGGC, TCGTGTAGGTTACGGGGGCATTCAGGGATGAAGA is lower in PBM binding z-score: 4.2 for the first, 4.09 for the second.

Compared with CGAACTACGTCATCCAGGACAGTGAATACATTGA, CGTCAAAGATCAAGGTAACGTAACAGAAAGCAGC is higher in PBM binding z-score: 1.27 for the first, 1.33 for the second.

Compared with CGAACTAGGTCAAGGACAGTAAATCTCCGCACGC, AATACAGGGTCACGAGGCCAGAGTAGGTACGAAT is higher in PBM binding z-score: 3.16 for the first, 4.06 for the second.

Going from TCTAGTTGGTCACGGAGGACACACACGACGGGTA to CGTCCAAGGTCAGCGGGTCAGTGAAAGCGACGTG, the PBM binding z-score rises from 1.83 to 3.74.

Compared with ACGCGGAGGACAAAGGTCAGAGCTACGCCAGTGA, CCTTACGGGTCACGTGGTTATAGCACGACGAGCG is lower in PBM binding z-score: 3.38 for the first, 3.04 for the second.

Going from GGAACGAGGTCATTCGAGTTGATAGCATGGCGAT to TCTGCTAGGTCATCGATGGTCAGCTAATCTGCTA, the PBM binding z-score falls from 4.76 to 3.33.

Compared with ACTTAAGGGTCAACGAGGTTATAGCACGCGTATA, AATACAGGGTCATCGTACGCCAGAGTACGCACAG is lower in PBM binding z-score: 4.4 for the first, 3.87 for the second.

Going from ATCGAAAGGTCGACCAGGTGAGTATACACCGTTT to TTACCAAGGTGAACGGTCGTTGATGCACGCCTTG, the PBM binding z-score falls from 3.34 to 1.93.

Going from CCTACTGGGCCAAAAAGGTCATTGATGCCGATAA to AGTCAAAGTTCAGGACGAGGTAACGTTAAGCACG, the PBM binding z-score rises from 3.12 to 3.83.

Compared with CGAACTAGGTCATTGACAGGACAATGAATAGTAA, TTACCAAGGTGAAAGGTCGTTGCTGCACGCCTTG is higher in PBM binding z-score: 2.91 for the first, 3.37 for the second.

First: GCTAGTTGGTCAGTAAAATGTCACACACCGGTCG
Second: TAGCCTAGGTCATGCGGGCCAATATAGTGTCGGC
The PBM binding z-score of the first is lower: -0.216 for the first, 3.14 for the second.

First: CGTCCAAGGTCGAAGGTCAGTGAAGAGATGACGG
Second: TCTAGTTGGTCACGGAGGGCACACACGACGGGTA
The PBM binding z-score of the first is higher: 3.04 for the first, 1.03 for the second.

First: CCTGCTAGGTCATGGTCAGCGAATCTACAGTATG
Second: CCTTACGGGTCACTGACAGGTTATAGCGTTTGGA
The PBM binding z-score of the first is higher: 2.9 for the first, 2.76 for the second.

Compared with ACTTACGGGTCTACGAGGTTATAGCACGCGTATA, ACTCGGATGACAAAGGTCAGAGCTACGCCAGTGA is higher in PBM binding z-score: 1.83 for the first, 2.54 for the second.

Compared with CCTACTGGGCCACGAAAGGCCATTGATTCAGTGA, ATCGAAAGGTCGACGAGGTGAGTAAACACCGTTT is higher in PBM binding z-score: 1.15 for the first, 3.78 for the second.

Source: the supplement of paper PMC6555819
